Assay results: the supplement of paper PMC6555819

Key:
Test in all cases: PBM binding z-score (relative to random genomic background probes); higher = stronger binding; sequences stand for … in GC…GCGATTGACAGCGTAGAATGAAGG
[1] = test system: RARb homodimer (NR concentration 270 nM)
Procedure, shortened: (§1)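 The probes on custom Agilent 4×180K protein-binding microarrays were double-stranded, with 34-nt variable regions bearing direct-repeat seeds, single-nucleotide variants, half-site ablations and random human genomic background sequences. Incubation lasted 1 h with ligand-free nuclear receptor dimers in PBS pH 7.4, 2% milk, 0.02% Triton X-100, 1 mM DTT, 0.2 mg/mL BSA and 0.4 mg/ml salmon testes DNA. Antibodies against each partner (one per run) detected bound dimers, and fluorescence scans were regression-normalized. Binding z-scores take the random background probes as reference.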

[2] = test system: RARg:RXRa (NR concentration 270 nM, RXRa partner concentration 90 nM)
Procedure, shortened: as §1

[3] = test system: RARg homodimer (NR concentration 270 nM)
Procedure, shortened: as §1

[4] = test system: RXRa DBDmut IVT, anti-RXR (DBD mutation: RXRa K156A/R161A, NR concentration 90 nM)
Procedure, shortened: as §1

[5] = test system: RXRa homodimer (NR concentration 180 nM)
Procedure, shortened: as §1

[6] = test system: THRa:RXRa (NR concentration 90 nM, RXRa partner concentration 90 nM)
Procedure, shortened: as §1

[7] = test system: THRa homodimer (NR concentration 90 nM)
Procedure, shortened: as §1

[8] = test system: VDR homodimer (NR concentration 270 nM)
Procedure, shortened: as §1

Sequence	PBM binding z-score [1]	PBM binding z-score [2]	PBM binding z-score [3]	PBM binding z-score [4]	PBM binding z-score [5]	PBM binding z-score [6]	PBM binding z-score [7]	PBM binding z-score [8]
CCTACGGGGCCATCAGGTCATTGATATCAACGTT	3.1	3.1	2.83	0.971	2.02	3.6	2.97	2.45
CCGACTGGGGCGGAAAGGTTACCATACCATCCGG	2.17	1.49	0.882	-1.21	1.76	1	-0.282	-0.201
TCGAGTAGGTTACCAATGGGGCATTGAGCTTTCT	0.567	1.1	0.221	0.408	0.672	0.145	-0.895	-0.64
CGTCCAAGGTCATCAGGTCAGTGAAAGCGACGTG	5.08	6.56	6.99	4.23	6.63	4.34	3.86	3.8
ATATCTAGGTTAGCTGGGGTCATTCAGACTAGGC	3.96	4.04	3.18	1.88	5.32	5.07	3.53	5.14
TCTTGTAGATCAATAGAGTTTAAGAAAGTGCGCT	0.231	0.0376	0.187	0.774	0.274	0.289	-0.976	0.914
GCTTGTTGATCAAGGTTAAGAAAGACTAAGCTAA	0.2	0.237	0.0786	0.0866	0.387	1.23	-0.213	-0.369
ACTAGCAGTCCAAGGGTCACTCAAGATTAGTCCG	3.7	3.72	3.27	0.612	3.58	2.61	0.466	1.15
CCGATTGGGGCAAAGGTTACCATACTCAGTACGA	2.03	3.52	1.64	0.678	3.76	1.84	-0.136	0.0147
CGTCCAATGTCAGAGAGGTCAGTGAATGCCGAGT	4.14	3.35	3.8	1.27	2.57	2.75	1.37	2.91
TAGACTAGGTCAGATCGGGCCAGTATACGCTATA	1.99	2.46	3.56	-0.416	1.24	3.92	-0.175	-0.33
TCGAGTAGGTTACCAATGGGGCACTCAGCTTTCT	0.601	1.21	0.434	0.0606	0.428	0.0127	-0.648	-0.704
AGAATGAGGTTATACCTAGATCAGGGAAGAAAGT	0.483	1.75	1.14	1.51	2.12	2.05	0.418	0.345
TCAGACAGGTGAAGGAAACTCAGGTACGCAGTCG	0.458	0.429	0.359	1.34	0.487	0.592	0.421	0.426
TCGAGTAGGTTAGGGGCATTTAGAATGGCGTCGA	0.875	0.265	0.0778	0.475	0.534	0.793	0.327	0.777
CAAACTAGGTCACCGGAAGGTCAAAGTGCGCATG	5.82	8.58	7.66	2.19	6.73	4.72	3.05	3.53
GCTCGGAGGACAAGGTGAGAGCTTTGTCCGTAGA	0.56	0.159	0.805	-0.507	-0.256	1.5	0.465	-0.74
ATCTCTAGGTAAGACTCAGTTCAGCGAAGAACGC	0.706	0.274	0.294	0.439	0.4	0.927	0.802	1.48
ATCTCTAGGTAAAATTCAGTGAAAGATCGATAGA	-0.326	0.344	0.677	0.391	0.121	0.32	0.151	0.281

Sequence	PBM binding z-score [1]	PBM binding z-score [2]	PBM binding z-score [3]	PBM binding z-score [4]	PBM binding z-score [5]	PBM binding z-score [6]	PBM binding z-score [7]	PBM binding z-score [8]
TCCTATAGGTAAACAGGTGAAAGTCCGTAAGTTA	0.829	0.269	0.132	1.06	0.667	0.77	0.418	0.275
ATCTCTAGGTAAAGGTAGTTCAGTGAATGCAAAT	0.964	0.44	0.605	0.345	0.164	1.21	0.679	1.12
GGGACTGGGGCATCAGCAGGTTACCATAACTTAA	1.91	1.51	1.03	-0.52	0.556	1.66	1.46	0.605
GATACAGGGTCAGCAAGAGGCCAGAGTATGGAAA	3.45	6.61	4.76	1.16	4.52	3.21	0.361	0.548
GCGCCTGGGGCATCAGCAGGTTACCATAACTTAA	0.912	0.748	0.657	-0.312	0.179	0.955	-0.0466	-0.553
CCTACTGGGCCATTCAGAGGTCATTCATCATATG	4.11	4.47	2.94	0.971	3.37	3.14	1.51	3.85
AGTCAAAGTTCACTTGGTAACGTAAGATTCAGCT	3.71	4.88	5.66	4.24	3.44	1.6	-0.48	4.05
ATCTCTCGGTAAAGTTCAGTGAAAGATCGATAGA	2.62	2.19	2.56	1.17	1.06	0.717	0.426	2.27
AATACAGGGTCATCGTAGGACAGAGTACGCACAG	3.3	5.62	5.18	3.38	6.61	4.82	1.71	4.11
ATCGAAAGGTCGTGAGGTGAGCATACAGAAAGGC	3.19	4.58	4.26	1.12	5.3	3.45	1.68	0.917
TCTATTAGTTGATTAGGGCAACCAAAACAGCGGA	0.623	0.694	0.677	0.92	0.57	0.825	0.291	0.358
GCTAGCAGGCCATTTGGCTCACTCAATGACGGGC	-1.05	-0.42	-0.0728	0.0311	-0.355	-1.69	-1.04	-0.733
CCCGAAAGGTCGTGCTCAGGTGAGTATACCAAAC	2.89	5.06	4.02	2.2	4.95	4.1	1.71	1.48
TCTTGTTGGTCACGGAGGTCACACACGACGGGTA	4.67	5.21	5.01	1.25	5.34	3.66	3.03	3.59
TCTGGTAGATCAAGCAGGTTAAGAAAGCCTGAGT	-0.182	-0.3	-0.211	0.0546	0.202	-0.00478	-0.796	0.261
CCGACTGGGGCAGAAAGGTTACGATACCATCCGG	2.38	1.96	1.37	-0.562	2.09	1.15	-0.229	-0.0227
GGAACGAGGGCAACGTTGATAGCATCTGTCGACG	0.961	1.37	1.79	1.56	0.986	0.981	-0.186	-0.00307
GCTATTAGTTGAGAGGGCAACCGAATGATTCTCG	1.14	0.913	1.01	0.884	0.882	0.555	-0.117	0.435
CGTCAAAGTTCAACTAAGGTACCGTAAAGCACGC	4.34	5.81	6.61	4.77	5.35	4.81	0.671	4.06

Sequence	PBM binding z-score [1]	PBM binding z-score [2]	PBM binding z-score [3]	PBM binding z-score [4]	PBM binding z-score [5]	PBM binding z-score [6]	PBM binding z-score [7]	PBM binding z-score [8]
AGAAAGAGGTTAAGATCAGGGAAACAGAATACAT	1.42	2.54	1.86	0.244	2.82	2.02	0.45	0.57
AGAATGAGGTTATTAAGATCGGGGAATTGCGGTC	0.767	0.927	0.627	2.18	1.38	2.2	0.74	1.27
TTCCCAAGGTGAAAGGTCGTTGATGCACGCCTTG	3.14	4.25	2.13	0.532	5.91	3.6	1.4	1.52
AATACAGGGTCATCGTAGGCCAGAGTGCGCACAG	3.68	5.64	4.81	3.12	6.37	4.6	1.4	3.2
ACTATTAGTAGACTTAGGGCAACCGATACGACGC	0.674	0.363	0.941	0.409	0.292	0.596	0.558	0.227
GCTTGTGGATCAAGGTTAAGAAAGACTAAGCTAA	0.362	0.34	0.12	0.0412	0.848	1.27	-0.23	0.00536
CCTACTGGGCCAAGGTCATTGAACAGTCAAAGCA	3.4	3.82	3.72	0.677	3.68	3.5	2.14	2.77
GGTACAGGGTCAAGGCCAGAGTACGCGTATTGAT	3.76	5.41	5.03	1.78	5.91	3.58	1.26	2.94
TATACAGGGACAAAGGCCAGAGTACGAATGTCGA	1.4	1.29	1.58	-0.217	0.385	0.949	-0.0231	0.738
TAGCCTAGGTTATTCAGGGGCCAGTATAGAAAGC	0.985	3.15	0.714	-0.074	0.459	1.93	-0.239	-0.459
CCGACTGGGGCATAAGGTTACCATTAGCCAGCCC	1.82	1.34	0.904	-0.204	1.08	1.87	1.37	-0.611
TCTAGTTTGTCACGGAGGTCACACACGACGGGTA	4.23	4.3	4.16	1.65	4.54	3.6	2.96	3.15
ATATGTAGGTTAGCTCGGGTCATTCAGACTAGGC	2.89	2.48	2.04	0.986	3.02	4.98	2.7	2.6
CAAACTAGGTCAAGAGGTCAAAGCCCGCTTCCCG	5.64	8.19	7.34	2.92	7.83	4.46	2.47	3.87
CGTCCAAGGTCAGAGAGGGCAGTGAATGCCGAGT	4.41	4.86	5.33	3.24	3.8	3.96	1.86	3.51
TCTTGTAGATCAGAGGTTAAGAAAGCCGAAGCCT	0.579	0.522	0.221	0.653	1.5	0.868	-0.337	0.103
CCTGCTACGTCATGGTCAGCTAATCTACAGTATG	-0.0724	0.00255	-0.0549	0.43	-0.184	-0.381	-0.695	-0.512
CTCGAAAGATCGTGCTCAGGTGAGTATACCAAAC	-0.0864	-0.0578	-0.229	-0.0478	-0.33	1.28	0.584	-0.082
TCATATAGGTAAAGGCGAAAGTCGAACGATATGA	-0.012	0.425	0.439	0.563	0.727	-0.186	-0.507	-0.251
